# According to PubChem BioAssay AID1159580 (chemical genetic matrix, 2015):
# Several values for one entry are separate records, joined by “and”; a condition that tells them apart may be missing. Identical values can stand only once. Out of some 5,500 compounds screened, about 2,000 (36%) were called active. About 18% were inconclusive and are not listed. Cut-off read from the data, not from the text of the source: active = normalized growth mostly below about 0.91 (no sharp cut-off); inconclusive = no clear call, values can overlap the other calls; inactive = mostly above about 0.92. Some of the results follow. More than one record can exist for a structure, and the calls need not agree.
# Assay: chemical genetic growth profiling, strain panel (AID 1159580);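 note: tested at 20 µM; growth read once vehicle control cultures reached saturation at 30 °C; 1 = growth at the plate median or of vehicle wells; lower values mean less growth of the strain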
# Settings: growth OD
smiles,measurement,setting,value
O=C(CCCN1CCC(O)(c2ccc(Cl)cc2)CC1)c1ccc(F)cc1,normalized growth,"S. cerevisiae deletion strains, locus YJR043C, strain POL32, stronger effect = lower value",0.93 (inactive)
same,normalized growth,"S. cerevisiae deletion strains, locus YJR066W, strain TOR1, stronger effect = lower value",0.939 (inactive)
same,normalized growth,"S. cerevisiae deletion strains, locus YJR075W, strain HOC1, stronger effect = lower value",0.819 (active)
same,normalized growth,"S. cerevisiae deletion strains, locus YKL009W, strain mrt4, stronger effect = lower value",0.963 (inactive)
same,normalized growth,"S. cerevisiae deletion strains, locus YKL068W, stronger effect = lower value",1.02 (inactive)
same,normalized growth,"S. cerevisiae deletion strains, locus YKL085W, strain MDH1 (second series), stronger effect = lower value",1.02 (inactive)
same,normalized growth,"S. cerevisiae deletion strains, locus YKL085W, strain MDH1, stronger effect = lower value",1.02 (inactive)
same,normalized growth,"S. cerevisiae deletion strains, locus YKL160W, strain elf1, stronger effect = lower value",0.904 (inactive)
same,normalized growth,"S. cerevisiae deletion strains, locus YKR001C, strain vps1, stronger effect = lower value",0.247 (active)
same,normalized growth,"S. cerevisiae deletion strains, locus YKR026C, strain gcn3, stronger effect = lower value",1.03 (inactive)
same,normalized growth,"S. cerevisiae deletion strains, locus YKR091W, strain srl3, stronger effect = lower value",1.03 (inactive)
same,normalized growth,"S. cerevisiae deletion strains, locus YLL001W, strain dnm1, stronger effect = lower value",0.958 (inactive)
same,normalized growth,"S. cerevisiae deletion strains, locus YLL026W, stronger effect = lower value",0.947 (inactive)
same,normalized growth,"S. cerevisiae deletion strains, locus YLL041C, strain sdh2, stronger effect = lower value",1.02 (inactive)
same,normalized growth,"S. cerevisiae deletion strains, locus YLR027C, strain aat2, stronger effect = lower value",0.911 (active)
same,normalized growth,"S. cerevisiae deletion strains, locus YLR039C, strain RIC1, stronger effect = lower value",1.39 [resistant] (active)
same,normalized growth,"S. cerevisiae deletion strains, locus YLR058C, strain SHM2, stronger effect = lower value",0.746 (active)
same,normalized growth,"S. cerevisiae deletion strains, locus YLR102C, strain apc9, stronger effect = lower value",1.02 (inactive)
same,normalized growth,"S. cerevisiae deletion strains, locus YLR113W, strain HOG1, stronger effect = lower value",1.03 (inactive)
same,normalized growth,"S. cerevisiae deletion strains, locus YLR221C, strain rsa3, stronger effect = lower value",0.923 (inactive)
same,normalized growth,"S. cerevisiae deletion strains, locus YLR258W, strain gsy2, stronger effect = lower value",0.938 (inactive)
same,normalized growth,"S. cerevisiae deletion strains, locus YLR262C, strain YPT6 (second series), stronger effect = lower value",0.893 (inactive)
same,normalized growth,"S. cerevisiae deletion strains, locus YLR262C, strain YPT6, stronger effect = lower value",1.37 (inactive)
same,normalized growth,"S. cerevisiae deletion strains, locus YLR268W, strain sec22, stronger effect = lower value",0.794 (active)
same,normalized growth,"S. cerevisiae deletion strains, locus YLR320W, strain mms22, stronger effect = lower value",0.49 (active)
same,normalized growth,"S. cerevisiae deletion strains, locus YLR330W, strain CHS5, stronger effect = lower value",0.849 (active)
same,normalized growth,"S. cerevisiae deletion strains, locus YLR342W, strain FKS1 (second series), stronger effect = lower value",0.726 (active)
same,normalized growth,"S. cerevisiae deletion strains, locus YLR342W, strain FKS1, stronger effect = lower value",1.01 (inactive)
same,normalized growth,"S. cerevisiae deletion strains, locus YLR357W, strain rsc2, stronger effect = lower value",1.19 [resistant] (active)
same,normalized growth,"S. cerevisiae deletion strains, locus YLR370C, strain arc18, stronger effect = lower value",0.965 (inactive)
same,normalized growth,"S. cerevisiae deletion strains, locus YLR371W, strain rom2, stronger effect = lower value",1 (inactive)
same,normalized growth,"S. cerevisiae deletion strains, locus YLR384C, strain iki3, stronger effect = lower value",0.999 (inactive)
same,normalized growth,"S. cerevisiae deletion strains, locus YLR418C, strain cdc73, stronger effect = lower value",0.496 (active)
same,normalized growth,"S. cerevisiae deletion strains, locus YML016C, strain PPZ1, stronger effect = lower value",0.915 (active)
same,normalized growth,"S. cerevisiae deletion strains, locus YML032C, strain rad52, stronger effect = lower value",0.82 (active)
same,normalized growth,"S. cerevisiae deletion strains, locus YML120C, strain ndi1, stronger effect = lower value",0.932 (inactive)
same,normalized growth,"S. cerevisiae deletion strains, locus YML124C, strain tub3, stronger effect = lower value",0.994 (inactive)
same,normalized growth,"S. cerevisiae deletion strains, locus YMR058W, strain fet3, stronger effect = lower value",0.821 (active)
same,normalized growth,"S. cerevisiae deletion strains, locus YMR078C, strain ctf18, stronger effect = lower value",1.01 (inactive)
same,normalized growth,"S. cerevisiae deletion strains, locus YMR125W, strain sto1, stronger effect = lower value",0.876 (active)
same,normalized growth,"S. cerevisiae deletion strains, locus YMR129W, stronger effect = lower value",1.03 (inactive)
same,normalized growth,"S. cerevisiae deletion strains, locus YMR205C, strain PFK2, stronger effect = lower value",0.949 (inactive)
same,normalized growth,"S. cerevisiae deletion strains, locus YMR223W, strain ubp8, stronger effect = lower value",0.8 (active)
same,normalized growth,"S. cerevisiae deletion strains, locus YMR231W, strain pep5, stronger effect = lower value",1.01 (inactive)
same,normalized growth,"S. cerevisiae deletion strains, locus YMR263W, strain SAP30, stronger effect = lower value",0.996 (inactive)
same,normalized growth,"S. cerevisiae deletion strains, locus YMR307W, strain GAS1, stronger effect = lower value",0.526 (active)
same,normalized growth,"S. cerevisiae deletion strains, locus YNL067W, strain RPL9B, stronger effect = lower value",0.844 (active)
same,normalized growth,"S. cerevisiae deletion strains, locus YNL071W, strain lat1, stronger effect = lower value",0.552 (active)
same,normalized growth,"S. cerevisiae deletion strains, locus YNL153C, strain GIM3, stronger effect = lower value",0.826 (active) and 0.893 (inactive)
same,normalized growth,"S. cerevisiae deletion strains, locus YNL175C, strain NOP13, stronger effect = lower value",0.664 (active)
same,normalized growth,"S. cerevisiae deletion strains, locus YNL183C, strain NPR1, stronger effect = lower value",0.971 (inactive)
same,normalized growth,"S. cerevisiae deletion strains, locus YNL197C, strain WHI3, stronger effect = lower value",0.997 (inactive)
same,normalized growth,"S. cerevisiae deletion strains, locus YNL209W, strain ssb2, stronger effect = lower value",0.933 (inactive)
same,normalized growth,"S. cerevisiae deletion strains, locus YNL224C, strain SQS1, stronger effect = lower value",1.04 (inactive)
same,normalized growth,"S. cerevisiae deletion strains, locus YNL233W, strain BNI4, stronger effect = lower value",0.751 (active)
same,normalized growth,"S. cerevisiae deletion strains, locus YNL248C, strain rpa49, stronger effect = lower value",0.818 (active)
same,normalized growth,"S. cerevisiae deletion strains, locus YNL250W, strain rad50, stronger effect = lower value",1 (inactive)
same,normalized growth,"S. cerevisiae deletion strains, locus YNL271C, strain bni1, stronger effect = lower value",1 (inactive)
same,normalized growth,"S. cerevisiae deletion strains, locus YNL298W, strain CLA4, stronger effect = lower value",1.02 (inactive)
same,normalized growth,"S. cerevisiae deletion strains, locus YNL307C, strain MCK1, stronger effect = lower value",0.815 (active)
same,normalized growth,"S. cerevisiae deletion strains, locus YNL322C, strain KRE1 (second series), stronger effect = lower value",1.11 [resistant] (active)
same,normalized growth,"S. cerevisiae deletion strains, locus YNL322C, strain KRE1, stronger effect = lower value",0.884 (active)
same,normalized growth,"S. cerevisiae deletion strains, locus YNR049C, strain mso1, stronger effect = lower value",1.04 (inactive)
same,normalized growth,"S. cerevisiae deletion strains, locus YNR052C, strain pop2, stronger effect = lower value",0.737 (active)
same,normalized growth,"S. cerevisiae deletion strains, locus YOL012C, strain htz1",1.18 (inactive)
same,normalized growth,"S. cerevisiae deletion strains, locus YOL147C, strain pex11, stronger effect = lower value",0.941 (inactive)
same,normalized growth,"S. cerevisiae deletion strains, locus YOR001W, strain rrp6, stronger effect = lower value",0.871 (active)
same,normalized growth,"S. cerevisiae deletion strains, locus YOR061W, strain CKA2, stronger effect = lower value",0.942 (inactive)
same,normalized growth,"S. cerevisiae deletion strains, locus YOR069W, strain VPS5, stronger effect = lower value",0.963 (inactive)
same,normalized growth,"S. cerevisiae deletion strains, locus YOR070C, strain gyp1, stronger effect = lower value",0.29 (active)
same,normalized growth,"S. cerevisiae deletion strains, locus YOR080W, strain dia2, stronger effect = lower value",0.969 (inactive)
same,normalized growth,"S. cerevisiae deletion strains, locus YOR083W, strain WHI5 (second series), stronger effect = lower value",0.977 (inactive)
same,normalized growth,"S. cerevisiae deletion strains, locus YOR083W, strain WHI5, stronger effect = lower value",0.944 (inactive)
same,normalized growth,"S. cerevisiae deletion strains, locus YOR106W, strain vam3, stronger effect = lower value",0.935 (inactive)
same,normalized growth,"S. cerevisiae deletion strains, locus YOR136W, strain idh2, stronger effect = lower value",0.98 (inactive)
same,normalized growth,"S. cerevisiae deletion strains, locus YOR144C, strain elg1, stronger effect = lower value",1 (inactive)
same,normalized growth,"S. cerevisiae deletion strains, locus YOR184W, strain ser1, stronger effect = lower value",0.847 (active)
same,normalized growth,"S. cerevisiae deletion strains, locus YOR231W, strain MKK1, stronger effect = lower value",0.991 (inactive)
same,normalized growth,"S. cerevisiae deletion strains, locus YOR265W, strain rbl2, stronger effect = lower value",0.974 (inactive)
same,normalized growth,"S. cerevisiae deletion strains, locus YOR270C, strain vph1, stronger effect = lower value",0.381 (active)
same,normalized growth,"S. cerevisiae deletion strains, locus YOR290C, strain snf2, stronger effect = lower value",0.843 (active)
same,normalized growth,"S. cerevisiae deletion strains, locus YOR316C, strain cot1, stronger effect = lower value",1.02 (inactive)
same,normalized growth,"S. cerevisiae deletion strains, locus YPL051W, strain arl3, stronger effect = lower value",0.789 (active)
same,normalized growth,"S. cerevisiae deletion strains, locus YPL078C, strain atp4, stronger effect = lower value",0.914 (inactive)
same,normalized growth,"S. cerevisiae deletion strains, locus YPL106C, strain sse1, stronger effect = lower value",1.17 [resistant] (active)
same,normalized growth,"S. cerevisiae deletion strains, locus YPL240C, strain hsp82, stronger effect = lower value",1 (inactive)
same,normalized growth,"S. cerevisiae deletion strains, locus YPL241C, strain CIN2, stronger effect = lower value",0.89 (active) and 0.969 (inactive)
same,normalized growth,"S. cerevisiae deletion strains, locus YPL256C, strain CLN2, stronger effect = lower value",0.99 (inactive)
same,normalized growth,"S. cerevisiae deletion strains, locus YPR119W, strain clb2, stronger effect = lower value",1.04 (inactive)
same,normalized growth,"S. cerevisiae deletion strains, locus YPR141C, strain kar3, stronger effect = lower value",1.04 (inactive)
same,normalized growth,"S. cerevisiae deletion strains, locus YPR163C, strain tif3, stronger effect = lower value",0.575 (active)
same,normalized growth,"S. cerevisiae deletion strains, locus YPR167C, strain met16, stronger effect = lower value",0.942 (inactive)
same,normalized growth,"S. cerevisiae deletion strains, strain wtn01, stronger effect = lower value",0.776 (active)
same,normalized growth,"S. cerevisiae strains, strain wild type, stronger effect = lower value",0.833 (active)
